Consider twelve compounds from PubChem BioAssay (NCI).

Several values for one entry are separate records, joined by “and”; a condition that tells them apart may be missing. Equal entries are not always repeated. The panel holds about 83,000 compounds, 20% with a hit somewhere; the sample as a whole holds those more often.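 The endpoint reported here, percent growth, reads 100 for growth as untreated, 0 for no net growth and -100 for all cells dead.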 Activity calls are given as the source filed them. The calls were made as follows: active = growth percent below 10; inactive = the rest.

Common to all, as to assay: NCI-60 one-dose screen, 48 h (100 = growth as untreated, 0 = no growth, -100 = all killed)
The test system of experiment [1] is T-47D breast.
The subject of experiment [2] is BT-549 breast.
Experiment [3] relates to MDA-MB-435 melanoma.
For experiment [4], the system named is SW-620 colon.
Experiment [5] has as its system MCF7 breast. As to conditions: 10 µM unless noted.
The subject of experiment [6] is HCT-116 colon.
Experiment [7] concerns HCC-2998 colon.
For experiment [8], the system named is KM12 colon.

In the case of `COc1ccc(/C=N/Nc2nc3ccccc3s2)cc1`, the growth was 86.6% (inactive) in experiment [1] (10 µM unless noted); 97.6% (inactive) in experiment [2] (10 µM unless noted); 83.3% (inactive) in experiment [3] (10 µM unless noted); 94.8% (inactive) in experiment [4] (10 µM unless noted); 61.1% (inactive) in experiment [5]; 83.3% (inactive) in experiment [6] (10 µM unless noted). Moreover, the growth in experiment [7] (10 µM unless noted) is 104% (inactive); in experiment [8] (10 µM unless noted) it was 87.6% (inactive).

Take `O=C1C=CC[C@H](/C=C/c2ccccc2)O1`: the growth in experiment [1] (10 µM unless noted) is 67.9% (inactive) and 9.64% (active); in experiment [2] (10 µM unless noted), 24.9% (inactive) and 4.24% (active); in experiment [3] (10 µM unless noted), 17.5% (inactive) and 4.07% (active); in experiment [4] (10 µM unless noted), 16.4% (inactive) and -39.2% (active); in experiment [5] it was 0.837% (active) and 1.92% (active); in experiment [6] (10 µM unless noted), 5.79% (active) and -18.5% (active). The growth in experiment [7] (10 µM unless noted) was 26.1% (inactive) and 32.3% (inactive); in experiment [8] (10 µM unless noted), 43.1% (inactive) and 35.6% (inactive).

Turning to `C(=N\OCCc1ccccc1)/c1ccccn1`, the growth in experiment [1] (10 µM unless noted) is 114% (inactive); in experiment [2] (10 µM unless noted) it was 138% (inactive) and 102% (inactive); in experiment [3] (10 µM unless noted), 109% (inactive) and 106% (inactive); in experiment [4] (10 µM unless noted), 110% (inactive) and 111% (inactive); in experiment [5], 92.9% (inactive) and 105% (inactive); in experiment [6] (10 µM unless noted), 112% (inactive) and 102% (inactive). In addition, the growth is 105% (inactive) and 104% (inactive) in experiment [7] (10 µM unless noted); 113% (inactive) and 107% (inactive) in experiment [8] (10 µM unless noted).

Regarding `Nc1ccc(O)c(C(=O)O)c1`, the growth in experiment [1] (10 µM unless noted) is 95% (inactive) and 104% (inactive) and 106% (inactive); in experiment [2] (10 µM unless noted), 76.3% (inactive) and 111% (inactive) and 92.6% (inactive); in experiment [3] (10 µM unless noted) it was 99.8% (inactive) and 101% (inactive) and 108% (inactive); in experiment [4] (10 µM unless noted), 96.7% (inactive) and 94.1% (inactive) and 103% (inactive); in experiment [5] it was 86.4% (inactive) and 102% (inactive) and 107% (inactive); in experiment [6] (10 µM unless noted), 98.7% (inactive) and 99.9% (inactive) and 85.5% (inactive). Besides, the growth in experiment [7] (10 µM unless noted) is 107% (inactive) and 104% (inactive) and 99.9% (inactive); in experiment [8] (10 µM unless noted), 101% (inactive) and 107% (inactive) and 91.5% (inactive).

On to `CN(C)c1ccc(C(=N)c2ccc(N(C)C)cc2)cc1`, for which the growth in experiment [1] (10 µM unless noted) was 16.9% (inactive) and 33.1% (inactive); in experiment [2] (10 µM unless noted), 70.1% (inactive) and 40.6% (inactive); in experiment [3] (10 µM unless noted) it was -7.96% (active) and -36.7% (active); in experiment [4] (10 µM unless noted) it was 9.98% (active) and 17.7% (inactive); in experiment [5], 10.1% (inactive) and 2.28% (active); in experiment [6] (10 µM unless noted), 18.5% (inactive) and 11.9% (inactive). Besides, the growth in experiment [7] (10 µM unless noted) is 52.4% (inactive) and 48% (inactive); in experiment [8] (10 µM unless noted) it was 14.4% (inactive) and 18.7% (inactive).

In the case of `CCOC(C)=N`, the growth in experiment [1] (10 µM unless noted) was 103% (inactive); in experiment [2] (10 µM unless noted), 108% (inactive); in experiment [3] (10 µM unless noted), 118% (inactive); in experiment [4] (10 µM unless noted), 107% (inactive); in experiment [5] it was 104% (inactive); in experiment [6] (10 µM unless noted), 95.1% (inactive). The results for the growth in experiment [7] (10 µM unless noted) and in experiment [8] (10 µM unless noted) were 103% (inactive) and 111% (inactive), respectively.

With `NC(=O)Cc1nc(O)cc(=O)[nH]1`, the growth in experiment [1] (10 µM unless noted) was 88.5% (inactive); in experiment [2] (10 µM unless noted), 109% (inactive); in experiment [3] (10 µM unless noted), 106% (inactive); in experiment [4] (10 µM unless noted), 104% (inactive); in experiment [5], 95.5% (inactive); in experiment [6] (10 µM unless noted), 110% (inactive). Besides, the figures for the growth in experiment [7] (10 µM unless noted) and in experiment [8] (10 µM unless noted) were 100% (inactive) and 106% (inactive), respectively.

With `O=c1ccn2c(n1)OC1CC2OC1COC(c1ccccc1)(c1ccccc1)c1ccccc1` (configuration not stated), the growth in experiment [1] (10 µM) was 109% (inactive); in experiment [1] (100 µM), 102% (inactive); in experiment [2] (10 µM), 123% (inactive); in experiment [2] (100 µM) it was 88.4% (inactive); in experiment [3] (10 µM), 103% (inactive); in experiment [3] (100 µM), -4.08% (active). In addition, the growth in experiment [4] (10 µM) is 108% (inactive); in experiment [4] (100 µM), 90.4% (inactive); in experiment [6] (10 µM), 101% (inactive); in experiment [6] (100 µM), 40.1% (inactive); in experiment [7] (10 µM), 106% (inactive); in experiment [7] (100 µM), 100% (inactive). Further, the growth is 117% (inactive) in experiment [8] (10 µM) and 96.3% (inactive) in experiment [8] (100 µM).

For `COc1ccc(CCNC(=S)NN)cc1OC`, the growth is 98.8% (inactive) in experiment [1] (10 µM unless noted); 118% (inactive) in experiment [2] (10 µM unless noted); 111% (inactive) in experiment [3] (10 µM unless noted); 99% (inactive) in experiment [4] (10 µM unless noted); 93.9% (inactive) in experiment [5]; 84.2% (inactive) in experiment [6] (10 µM unless noted). In addition, the growth in experiment [7] (10 µM unless noted) is 88.8% (inactive); in experiment [8] (10 µM unless noted) it was 94.2% (inactive).

Consider `CC(CN(C)C)CN1c2ccccc2Sc2ccccc21` (configuration not stated), for which the growth in experiment [1] (10 µM unless noted) was 79.4% (inactive) and 88.3% (inactive); in experiment [2] (10 µM unless noted) it was 79% (inactive) and 91.8% (inactive) and 80.2% (inactive); in experiment [3] (10 µM unless noted), 76.3% (inactive) and 85% (inactive) and 75.7% (inactive); in experiment [4] (10 µM unless noted) it was 86.9% (inactive) and 83.8% (inactive) and 88.8% (inactive); in experiment [5], 88.2% (inactive) and 94.2% (inactive) and 82.2% (inactive); in experiment [6] (10 µM unless noted), 59.3% (inactive) and 63.9% (inactive) and 94.9% (inactive). The growth in experiment [7] (10 µM unless noted) is 78.4% (inactive) and 97.8% (inactive) and 83.4% (inactive); in experiment [8] (10 µM unless noted), 95.4% (inactive) and 104% (inactive) and 89.5% (inactive).

In the case of `O=C1c2ccccc2C(c2ccccc2)C1c1ccccc1` (configuration not stated), the growth is 82.9% (inactive) in experiment [1] (10 µM unless noted); 131% (inactive) in experiment [2] (10 µM unless noted); 95.9% (inactive) in experiment [3] (10 µM unless noted); 90.1% (inactive) in experiment [4] (10 µM unless noted); 69.3% (inactive) in experiment [5]; 79.3% (inactive) in experiment [6] (10 µM unless noted). Moreover, the values for the growth in experiment [7] (10 µM unless noted) and in experiment [8] (10 µM unless noted) were 95.4% (inactive) and 95.1% (inactive), respectively.

Consider `Cc1nc(Nc2ccc(Cl)cc2)c2cnn(-c3ccccc3)c2n1`, for which the growth in experiment [1] (10 µM unless noted) is 101% (inactive); in experiment [2] (10 µM unless noted) it was 102% (inactive); in experiment [3] (10 µM unless noted), 94.7% (inactive); in experiment [4] (10 µM unless noted), 98.4% (inactive); in experiment [5], 88.2% (inactive); in experiment [6] (10 µM unless noted), 101% (inactive). In addition, the figures for the growth in experiment [7] (10 µM unless noted) and in experiment [8] (10 µM unless noted) were 105% (inactive) and 106% (inactive), respectively.
